Shown are actives, neighbours in structure and some others; about 11% of the full set was active somewhere.
BAZ2B inh = qHTS Assay for Inhibitors of BAZ2B | Potency, µM (top dose mostly 114 µM), inactives show top-dose activity change, negative = inhibition, usual class: inhibitors | AlphaScreen BAZ2B-H3K14Ac peptide displacement | Bromodomain adjacent to zinc finger domain protein 2B (Homo sapiens), Q9UIF8 | 360,000 tested, 4.4% active; note: potency is the fitted concentration of half-maximal effect; % is set by controls: 0 for no effect and ±100 for the full control effect; nearly all actives have a fitted effect of over 60% in size
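BAZ2B (50 nM) with biotin-H3(5-23)K14Ac peptide (50 nM) in PBS pH 7.4, 0.01% Tween-20, preformed 30 min, then compound 30 min at room temperature; top concentration 110uM. AlphaScreen streptavidin donor/nickel chelate acceptor beads (10 ug/mL final), 20 min dark, signal read.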
PI5P4Ka inh = qHTS for Inhibitors of phosphatidylinositol 5-phosphate 4-kinase (PI5P4K); Phosphatidylinositol 5-phosphate 4-kinase type-2 alpha (Homo sapiens), P48426; PI5P4Kalpha enzyme, ADP-Glo luminescence, 60 min; stronger effect = lower value; max response, %; 330,000 tested, 1.2% active; AID 652105, 2013; active = max response of -50% or lower; inconclusive = between -30% and -50%; inactive = -30% or higher; note: value at the top dose of about 77 µM; % is set by controls: 0 for no effect and ±100 for the full control effect
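ADP-Glo luminescence end-point read after a 60 min room-temperature kinase reaction of PI5P4Kalpha plus substrate, initiated with ATP at 5 microM final. Buffer: 0.038 M HEPES pH 7.4, EGTA, 0.1% CHAPS, 5% DMSO.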
L3MBTL1 block = qHTS Assay for the Inhibitors of L3MBTL1; Lethal(3)malignant brain tumor-like protein 1 (Homo sapiens), Q9Y468; AlphaScreen L3MBTL1–H3K9me1 peptide binding; Potency, µM (series often up to 57.1 µM), for inactives: top-dose activity, negative = inhibition, hits mostly inhibitors; 230,000 tested, 0.66% active; AID 485360, 2010; note: potency is the fitted concentration of half-maximal effect; % is set by controls: 0 for no effect and ±100 for the full control effect; nearly all actives have a fitted effect of over 60% in size
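AlphaScreen proximity signal between nickel-chelate acceptor and streptavidin donor beads (final 10 ug/mL) reports binding of 50 nM L3MBTL1 to 75 nM biotin-H3 K9me1 peptide; complex incubated with compounds 30 min at room temperature; cefsulodin titration as control.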
JMJD2A Tudor inh = qHTS Assay for Inhibitors of JMJD2A-Tudor Domain. AID 504339, 2011. Lysine-specific demethylase 4A (Homo sapiens), O75164. Potency, µM (series often up to 114 µM), for the others: at the highest dose activity change, negative = inhibition, actives largely listed as inhibitors. 390,000 tested, 4.4% active. AlphaScreen JMJD2A-Tudor / H3K4me3 peptide binding; note: potency is the fitted concentration of half-maximal effect; % is set by controls: 0 for no effect and ±100 for the full control effect; nearly all actives have a fitted effect of over 50% in size
HP1b chromo inh = HTS for Inhibitors of HP1-beta Chromodomain Interactions with Methylated Histone Tails. Chromobox protein homolog 1 (Homo sapiens), P83916. AlphaScreen HP1-beta / biotin-H3K9me3 peptide binding. Potency, µM (highest dose often 114 µM), inactives show top-dose activity change, negative = inhibition, usual class: inhibitors. 390,000 tested, 0.56% active; note: potency is the fitted concentration of half-maximal effect; nearly all actives have a fitted effect of over 70% in size
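Compound inhibition of the preformed complex between 50 nM HP1-beta and 50 nM biotinylated H3K9me3 peptide was read by AlphaScreen. Buffer was PBS pH 7.4 with 0.01% Tween-20. Incubations ran 30 min at room temperature, with 10 ug/mL donor/acceptor beads.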
G9a inh = qHTS Assay for Inhibitors of Histone Lysine Methyltransferase G9a; Histone-lysine N-methyltransferase EHMT2 (Homo sapiens), Q96KQ7; G9a H3K9 monomethylation, AlphaScreen, 2 h; Potency, µM (titrated, usually from 102 µM), for inactives: top-dose activity, negative = inhibition, hits mostly inhibitors; 350,000 tested, 8.8% active; note: potency is the fitted concentration of half-maximal effect; % is set by controls: 0 for no effect and ±100 for the full control effect; nearly all actives have a fitted effect of over 75% in size
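Chemiluminescent proximity detection of H3K9 monomethylation, read after 10 min bead incubation in the dark. Reaction: 20 nM G9a, 500 nM biotin-H3K9 peptide, 20 uM SAM cofactor, 2 h, room temperature, following 15 min enzyme-compound preincubation.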
Numbers without * were called inactive; u = inconclusive; x = no result given; [ ] = dose if it differs, or a comment. Unless noted, calls come from the whole dose curve; as a rule, active = well fitted inhibition curve with a large enough effect; inconclusive = small, poorly fitted or top-dose-only effect; inactive = no such curve, though single readings can be large or run the other way.

SMILES | BAZ2B inh | PI5P4Ka inh | L3MBTL1 block | JMJD2A Tudor inh | HP1b chromo inh | G9a inh
CCC(C)NC(=O)Cn1c(=O)c2cccn2c2ccc(F)cc21 (stereo not given) | -7% | x | x | -13% | 22% | -19%[59 µM]
CCCn1cnc2c(N)c(C)c(C)cc21 | 3% | x | -5% | -21% | 16% | 1.8µM*
CCOC(=O)c1sc(=S)n(-c2cc(F)ccc2F)c1N | -9% | x | -1% | u | -35% | 26%[0.501 µM]
S=c1nc(-c2ccccc2)[nH]c2ccccc12 | -25% | -11 | 2% | -7% | 48% | 50µM*
CC1(C)Cc2c(C#N)c(N3CCCC3)nc(-c3ccco3)c2CO1 | 26% | x | 12% | x | x | 35µM*
CC(C)(C)NC(=O)C(c1cccc2ccccc12)n1c(=O)c(-c2ccccc2)nc2ccccc21 (stereo not given) | x | 3 | x | x | x | x
CCCCCCCCCCC/C=C\C/C=C\CCCC(=O)O | x | x | x | x | x | 9%[59 µM]
Nc1ccc(O)c(C(=O)O)c1 | x | x | x | x | x | 3.2µM*
CCOc1cc(C(=S)N2CCOCC2)ccc1OS(=O)(=O)c1ccccc1[N+](=O)[O-] | u | -1 | -3% | -32% | 8% | 10µM*
Cc1cc2cc(CNC(=O)c3ccc(S(=O)(=O)N4CCCCC4)cc3)ccc2[nH]1 | -33% | 2 | -16% | -22% | 18% | -14%[59 µM]
COc1cc(NCc2ccccc2)c2ncn(Cc3ccccc3)c2c1 | x | -1 | u | 25µM* | u | x
Cc1ccc(-n2c(=O)c3oc4ccccc4c3n(Cc3cccc(F)c3)c2=O)cc1C | u | x | x | -15% | 28% | -36%[59 µM]
O=C1C(=Cc2ccc(Br)o2)C(=O)c2ccccc21 | 13µM* | -85* | 3.2µM* | 7.9µM* | u | 20µM*
O=C(O)/C=C/C(=O)Nc1ccc(C2(c3ccc(NC(=O)/C=C/C(=O)O)cc3)c3ccccc3-c3ccccc32)cc1 | 50µM* | -58* | -18% | -35% | 17% | x
CCCn1cnc2cc(NCc3ccccc3O)ccc21 | -30% | 0 | x | -36% | 4% | 40µM*
CC(=O)N1c2ccc(S(=O)(=O)N3CCCC3)cc2CC1C(=O)NCc1ccc(OC(C)C)cc1 (stereo not given) | -2% | 2 | x | -33% | 19% | 5%
CC(C)(C)c1cc(CCC(=O)NNC(=O)c2ccco2)cc(C(C)(C)C)c1O | u | -7 | 8% | -9%[57.1 µM] | 53% | 24%[59 µM]
Cc1cc(C)c2c(=O)n(CC(=O)Nc3cccc(F)c3)sc2n1 | 50µM* | -67* | -4% | 1.1µM* | u | 0.32µM*
CC(C)CN1CCCC2(CCN(C(=O)c3cccc(F)c3)CC2)C1 | x | x | x | x | x | -19%[12.7 µM]
COc1cccc(CN(C)Cc2nc(C3CC3)no2)c1 | 2% | -1 | 6% | 0% | 16% | 21%
O=C(CC1CCCCC1)NCCOc1ccccc1 | -2% | -14 | 7% | 50µM* | 17% | 9%[59 µM]
Cc1oc(-c2ccccc2)[n+]([O-])c1C | -4% | -5 | 1% | -28% | 11% | x
Cc1cc(C(=O)CSc2nnc(-c3ccccc3)n2Cc2ccc3c(c2)OCO3)c(C)n1C | -6% | x | -1% | -10% | 29% | 28µM*
CSc1ccc(S(=O)(=O)N2CCC(C(=O)Nc3ccc(NC(C)=O)cc3)CC2)cc1 | 1% | 9 | x | -16% | 12% | 40µM*
O=C(CSc1oc(-c2ccccc2)nc1S(=O)(=O)c1ccc(F)cc1)NCC1CCCO1 (stereo not given) | 7% | -5 | 4% | -21% | 28% | u
COc1ccc(NC(=O)Cn2c(=O)n(-c3ccc(C)cc3)c(=O)c3c2cnn3C)cc1 | 36% | x | x | -20% | 51% | 29%[59 µM]
Nc1c(N=Nc2ccc(-c3ccc(N=Nc4cc(S(=O)(=O)O)c5ccccc5c4N)cc3)cc2)cc(S(=O)(=O)O)c2ccccc12 | x | x | x | x | x | 3.5µM*

Source: PubChem (National Center for Advancing Translational Sciences (NCATS))
